Bioassay records: PubChem BioAssay, National Center for Advancing Translational Sciences (NCATS)
Pf growth 96h = P. falciparum growth inhibition at 96 hours; P. falciparum luciferase reporter growth, 96 h; Potency, µM (highest dose often 28.7 µM), actives largely listed as inhibitors; 320,000 tested, 6.9% active
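P. falciparum expressing integrated firefly luciferase grown in erythrocytes (2% hematocrit, 0.05% parasitemia final) with compounds for 96 hours at 37 C, 5% CO2. Growth inhibition read as loss of luminescence after adding luciferase detection reagent.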
SARS PLpro yeast = inhibitors of SARS-CoV papain-like protease in yeast | AID 485353 | 330,000 tested, 0.19% active | S. cerevisiae expressing SARS-CoV PLpro, growth rescue | Potency, µM (doses to about 32.9 µM), actives largely listed as activators; calls by dose curve; also: nearly all actives have a fitted effect of over 55% in size
Shiga toxin inh = blocks Shiga toxin action in Vero cells; inhibition, % at 38.7 µM; 290,000 tested, 9.2% active; Vero cells, Shiga toxin protein synthesis inhibition reporter; in the data active = inhibition mostly above about 28%, no sharp cut-off; inactive = mostly below about 43%
Pf growth 48h = P. falciparum growth inhibition at 48 hours (one generation) | P. falciparum luciferase growth in erythrocytes, 48 h | 310,000 tested, 5.9% active | AID 504832 | Potency, µM (titrated, usually from 28.7 µM), usual class: inhibitors
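Parasite viability was followed by luminescence of a genomically integrated firefly luciferase. Cultures held 0.1% parasitemia at 2% hematocrit (final), incubated under 5% CO2 at 37 C.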
NS1 inh = blocks influenza NS1 protein function. 270,000 tested, 0.4% active. AID 2326. Potency, µM (doses to about 46.1 µM); calls by dose curve; also: actives are rising curves; nearly all actives have a fitted effect of over 50% in size
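S. cerevisiae expressing influenza A NS1, grown in glucose, washed, then diluted 1:100 into pH 6.0 -URA galactose medium with 23 nl compound. Growth recovery read as OD600; NS1-free strain serves as control.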
CHX counter = counter-screen for Shiga toxin inhibitors: cycloheximide protein synthesis inhibition | cell reporter, cycloheximide protein synthesis inhibition counterscreen | max response, % | 300,000 tested, 12% active; in the data active = max response mostly above about 13%, no sharp cut-off; inactive = mostly below about 14%; also: read at 38.3 µM for the half of the compounds with a filed dose
Numbers stand for hits; . = inactive; ? = inconclusive; / = no result given; [ ] = dose if it differs, or a comment. In the library only some 21% were active in any assay of this set; here they are far more common. Unless noted, calls follow the shape of the dose curve; as a rule, active = well fitted inhibition curve with a large enough effect; inconclusive = small, poorly fitted or top-dose-only effect, or another doubt; inactive = no such curve, though single readings can be large or run the other way.

SMILES	Pf growth 96h	SARS PLpro yeast	Shiga toxin inh	Pf growth 48h	NS1 inh	CHX counter
CCN(CC)c1ccc(NC(=O)CN2CCN(S(=O)(=O)c3cc(Cl)ccc3OC)CC2)cc1	/	.	.	10µM	.	.
Clc1ccc(CNCc2cccs2)c(Cl)c1	.	.	.	.	.	.
CC(C)(C)OC(=O)NC1CCN(S(=O)(=O)c2ccc3c(c2)OCCO3)CC1	.	.	.	.	.	.
COc1cc(OC)c2c(c1C(CCN1CCCC1)c1ccc(N(C)C)cc1)OC(=O)CC2c1ccc(N(C)C)cc1 (stereo not drawn)	/	/	.	/	/	.
COc1ccc(C(=O)CCC(=O)O)cc1	?	.	.	/	.	.
N#CCC(=N)N1CCN(c2ccccc2)CC1	?	.	53	?	.	.
COc1ccc(NC(=O)c2csc(Cc3ccccc3)n2)cc1	/	.	.	.	.	43
O=C(COc1ccc(F)cc1)NCC1CCCO1 (stereo not drawn)	1.7µM	.	.	.	.	.
COC(=O)c1ccccc1NC(=S)NC(NC(=O)c1ccco1)C(Cl)(Cl)Cl (stereo not drawn)	.	.	.	.	.	.
Cc1cc(-c2ccccc2)nc(N/N=C/c2ccccc2F)n1	.	.	52.4	.	.	51.2
Cc1ccccc1-c1cc(C(=O)NCc2ccc(OC(F)(F)F)cc2)nn1CC1CC(c2cccc([N+](=O)[O-])c2)=NO1 (stereo not drawn)	/	.	/	/	/	/
O=C(c1cnn2c(C(F)(F)F)cc(-c3ccccc3)nc12)N1CCC2(CC1)OCCO2	14.7µM	.	.	/	.	.
Cc1ccc(OCC(=O)N/N=C\c2cccn2C)c([N+](=O)[O-])c1	.	.	42	.	.	32
CCOC(=O)c1cnc(-c2ccccc2)nc1N	.	.	126	.	.	57
COc1ccc(C2=CC(=O)C[C@H](c3ccc(OC)c(OC)c3)C2)cn1	.	.	/	?	/	/
CC(NC(=O)COC(=O)/C=C/c1cccc(C(F)(F)F)c1)c1ccccc1 (stereo not drawn)	.	.	.	.	.	.
O=C(O)C1CCN(Cc2cccnc2)CC1	.	.	.	.	/	.
Cc1ccc(CNC(=O)C2CC(c3cccc([N+](=O)[O-])c3)=NO2)cc1 (stereo not drawn)	.	.	.	2.6µM	.	.
CC(=O)n1cc([C@H]2C=C(C(=O)N3CCN(Cc4ccc5c(c4)OCO5)CC3)O[C@@H](OCc3ccc(CO)cc3)C2)c2ccccc21	3.29µM	.	.	4.65µM	.	.
CCS(=O)(=O)c1ccc(C(=O)NC2CC2)c(Cl)c1Cl	.	.	.	.	.	.
O=C1CC(C(F)(F)C(F)(F)C(F)(F)C(F)F)=Nc2ccccc2N1	.	.	.	?	.	.
COc1ccccc1NS(=O)(=O)c1cccc(C(=O)NC2CCN(Cc3ccccc3)CC2)c1	3.7µM	.	/	10µM	/	/
CC(Oc1ccc(C(C)(C)C)cc1)C(=O)NCC(c1ccco1)N1CCCC1 (stereo not drawn)	?	.	/	?	/	/
CCc1ccccc1NC(=O)c1ccc(NCCc2ccccc2)c([N+](=O)[O-])c1	.	.	.	?	.	.
COc1ccc(C)cc1NC(=O)CCNC(=O)c1ccco1	.	.	.	?	.	.
SMILES	Pf growth 96h	SARS PLpro yeast	Shiga toxin inh	Pf growth 48h	NS1 inh	CHX counter
CCc1ccc([C@@H]2CC=C(C(=O)O)[C@H](c3ccc(F)cc3)N2S(=O)(=O)c2ccc(C)cc2)cc1	.	.	/	.	/	/
CCN(c1cc(C)cc(C)c1)S(=O)(=O)c1nnc(NC(=O)c2ccco2)s1	11.7µM	.	.	.	.	.
CN(C)c1ccc(NC(=S)NCC2CCCO2)cc1 (stereo not drawn)	.	.	38.6	.	.	41.7
O=S(=O)(c1cccc(C(F)(F)F)c1)N1CCN(c2nc(-c3cccs3)nc3cc(Cl)ccc23)CC1	/	/	.	/	/	.
O=C(NCC1CCCO1)c1c(O)c2c([nH]c1=O)CCCC2 (stereo not drawn)	?	.	.	.	.	13.2
CCc1nc(SCC(=O)NCc2ccc(F)cc2)c2c(=O)n(C)c(=O)n(C)c2n1	.	?	.	.	.	.
CC(C)(C)SCCNC(=O)COc1ccccc1	.	.	.	.	.	27.4
Cc1cc(C(=O)NCc2ccccc2)c(=O)[nH]c1C	.	.	.	.	.	.
CCOc1ccc(NC(=O)CCN2CCN(S(=O)(=O)c3cc(Cl)ccc3OC)CC2)cc1	2.6µM	.	.	?	.	.
Cc1ccc(COC(=O)c2cc(S(=O)(=O)N3CCCCC3)ccc2N2CCOCC2)cc1	?	.	/	9.28µM	/	/
Nc1ccc(Cl)cc1C(=O)OCC(=O)NC1CCS(=O)(=O)C1 (stereo not drawn)	.	.	.	.	.	.
CC(C)(C)NC(=O)/C=C/c1cccc(C(F)(F)F)c1	.	.	.	.	.	14
C/C(=C\C(=O)c1ccc(C)cc1)Nc1cccc(O)c1	.	.	93.3	.	.	43.3
Clc1cc(Cl)c(OCCCCn2cncn2)c(Cl)c1	0.29µM	.	.	.	.	.
CCN(Cc1nc2ccccc2c(=O)[nH]1)C(=O)c1cccc(OCc2c(C)noc2C)c1	?	.	/	6.6µM	/	/
CCOC(=O)C(=NCC1CCCO1)NNc1cc(Cl)ccc1Cl (stereo not drawn)	10µM	.	.	?	.	.
CC(=O)N1c2ccccc2[C@@H](C)[C@@H]1C	.	.	/	.	/	/
CC1=C(/C=C/C(C)=N\NC(=O)c2ccncc2)C(C)(C)CCC1	.	.	.	13µM	.	13
C(=C\c1ccccn1)/c1ccccn1	.	.	105.4	.	.	63.5
COc1ccc(C2=Nn3c(nnc3-c3ccc(OC)cc3)SC2)cc1	/	.	.	10µM	.	.
CC1=CC(C)=Nc2ccccc2N1	.	.	62.2	/	.	45.5
COc1cc(NC(=O)c2cc3cccc(OC)c3o2)cc(C(=O)Nc2cccc(C(F)(F)F)c2)c1	10.4µM	.	.	13.1µM	.	.
COc1ccc(-n2cc(-c3ccccc3)c3c(N4CC(C)OC(C)C4)ncnc32)cc1 (stereo not drawn)	.	.	.	?	/	.
CN1C(=O)C(=Cc2ccc(N3CCOCC3)o2)C(=O)N(C)C1=O	.	.	.	.	.	.
Oc1ccc(C[C@H]2CNCCN2CCc2cc(C(F)(F)F)cc(C(F)(F)F)c2)cc1	?	.	/	9.28µM	/	/
SMILES	Pf growth 96h	SARS PLpro yeast	Shiga toxin inh	Pf growth 48h	NS1 inh	CHX counter
COc1cccc(NC(=O)Cn2cnc3sc(C)c(S(=O)(=O)N4CCCCC4)c3c2=O)c1	/	.	.	?	.	.
O=C(O)c1ccccc1C(=O)OCc1c(-c2ccccc2)ncc2ccccc12	?	.	/	.	/	/
CC(=O)Nc1cccc(NS(=O)(=O)c2ccccc2[N+](=O)[O-])c1	.	.	.	.	.	.
O=C(CSc1nnc(Cn2nnc(-c3ccccc3)n2)n1-c1ccccc1)Nc1ccccc1	?	.	.	?	.	.
O=C(NC1=NCCS1)c1sc2ccccc2c1Cl	.	.	92.9	.	.	46.5
CCN1CCN(Cc2ccc(NC(=O)c3cc(NC(=O)c4ccc5n[nH]nc5c4)cc(OC)c3)cc2C(F)(F)F)CC1	2.33µM	.	.	4.15µM	.	.
Cc1cccc(N2CCN(CC(O)COCc3cccs3)CC2)c1C (stereo not drawn)	?	.	.	.	.	.
